Compound activity deposited in PubChem by Broad Institute.
Compounds with a hit are over-represented: about 2.4% of the library has one in this group of screens.
NSD2 inh = NSD2 histone methyltransferase inhibitors, primary screen, biochemical, AlphaScreen, single concentration, set 2. NSD2 peptide methylation, 120 min. inhibition, % at 12.5 µM. 0.54% of 310,000 active
INS-1E GSIS act = GLuc luminescence reporter in INS-1E cells, primary screen for activators of glucose-dependent secretion of insulin | activation, % at 16.6 µM | INS-1E GLuc reporter insulin secretion, 2-3 h | 0.61% of 370,000 active | AID 743287, 2014;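 active means lowest replicate activation of at least 40%, so every replicate reaches that level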;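 further: 0% = median of neutral control wells and 100% = median of IBMX positive control wells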
miR-122 sensor = miR-122 Renilla sensor signal increase in Huh7, primary screen, miR-122 inhibitor project, cell-based, single point, plate reader. Huh7 miR-122 Renilla luciferase sensor, 48 h; neutral wells = 0, positive control = 100. activation (reporter increase), % at 12.5 µM. 0.3% of 340,000 active. AID 602342, 2012;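 active means mean replicate activation score at least 90 and every replicate individually at or above 90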;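 further: higher luciferase means less miR-122 activity so hits act as miR-122 inhibitors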
Wnt bcat act = Wnt/beta-catenin pathway activators, primary screen, cell-based, plate reader, single point | Wnt/beta-catenin reporter cell assay, activator | activation, % at 9.35 µM | 1.2% of 300,000 active | AID 743398, 2014; in the data active means activation above about 30%, passing the limit was not always enough;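 further: 0% = neutral control wells and 100% = positive control wells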
DYRK1A inh = rat Dyrk1A kinase inhibitors, primary screen, biochemical, single point, plate reader; inhibition, % at 12.5 µM; 0.43% of 310,000 active; AID 504441, 2011; ADP-Glo luminescence, NFATc1 peptide;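 further: plate controls were vehicle with enzyme for no effect and no enzyme for full effect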
MITF act = activators of MITF-driven TRPM1 promoter reporter, primary screen, cell-based, SK-MEL-5, luciferase, single point | SK-MEL-5 TRPM1-promoter luciferase, 24 h; % of positive control, neutral wells = 0 | activation, % at 12.5 µM | 0.75% of 300,000 active;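 active means mean activation of at least 80% with every replicate also reaching 80%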;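 further: 0% = neutral control wells and 100% = parthenolide positive control wells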
Active calls of the source: *; u = inconclusive; x = not tested or not shown; [ ] = another dose, or the depositor's remark. Unless noted, no stated cut-off is given here; in the data, active means inhibition above about 50%; inactive means the rest.

SMILES	NSD2 inh	INS-1E GSIS act	miR-122 sensor	Wnt bcat act	DYRK1A inh	MITF act
O=C(Nc1nc2ccc(C(=O)N3CCCCC3)cc2s1)C1CCCCC1	-1.9	-1.5	x	-1.0	-4.9	0.3
O=C(c1ccco1)N(Cc1ccc(Cl)cc1)C1CCS(=O)(=O)C1 (stereo not drawn)	-0.8	41.7*	1.1	-0.7	1.1	0.2
O=C(NCCN1C(=O)C2C3C=CC(C3)C2C1=O)Nc1cccnc1 (stereo not drawn)	x	9.3	-1.9	-0.6	11.2	-9.6
CCOc1ccc(CCNC(=O)/C=C/c2ccco2)cc1OCC	2.1	17.5	6.1	34.3*	11.8	19.6
COc1ccc(NS(=O)(=O)c2ccc(SC)cc2)cc1	-3.1	-19.6	x	-0.6	-7.8	4.4
CO[C@H]1CN(C)C(=O)c2cc(NC(=O)C3CCCCC3)ccc2OC[C@H](C)N(C)C[C@@H]1C	x	8.6	-1.9[16.7 µM]	x	x	x
COc1ccc(C(=O)COc2ccccc2C#N)cc1	-3.0	x	x	46.3*	-4.4	x
COc1cc(-c2cc(=O)c3c(C)cc(O)cc3o2)cc(OC)c1OC	-2.2	3.7	x	5.1	-1.3	1.6
COc1ccc(CCNC(=O)CSc2cccc3cccnc23)cc1OC	-3.3	40.5*	3.0	-0.9	0.2	4.0
Cc1ccc(NC(=O)CN(C)CC(=O)NC2CCCc3ccccc32)cc1 (stereo not drawn)	x	-40.1	-3.7	39.8*	-4.1	3.1
CC1Sc2ccc(C(=O)Nc3ccccc3OC(F)F)cc2NC1=O (stereo not drawn)	-2.1	12.9	x	34.9*	-6.9	62.3
CC(=O)NC1C(OCc2ccccc2)OC(CO)C(OC(C)=O)C1OC(C)=O (stereo not drawn)	-1.3	5.9	2.0	36.0*	-1.5	-5.4
c1csc(-c2nc(N3CCCCC3)no2)c1	1.4	2.1	0.4	35.3*	-11.6	81.0*
COc1ccc(S(=O)(=O)NNC(=O)c2cccs2)cc1	-1.2	-11.3	x	-0.6	-0.6	-7.6
Cc1ccc(CNc2ccc([N+](=O)[O-])cc2C(N)=O)cc1	x	5.4	x	19.6	-4.0	106.0*
Cc1[nH][nH]c(=O)c1C(c1c(C)[nH][nH]c1=O)c1cn(Cc2ccc(Cl)c(Cl)c2)c2ccccc12	98.0*	-19.0	5.2	-2.0	x	-37.8
COc1cccc(C=C2Cc3ccccc3C2=O)c1	2.3	16.5	x	-1.7	x	x
CN(C)C(=O)[C@@H]1[C@@H](CO)[C@@H]2Cn3c(cccc3=O)[C@@H]2N1C(=O)C1CCCC1	x	9.2	x	x	x	x
COc1cccc(NC(=O)N[C@@H]2CC[C@@H](CC(=O)NCc3ccccn3)O[C@@H]2CO)c1	x	16.4	x	x	x	x
Cc1noc(C)c1S(=O)(=O)N(C)C[C@H]1Oc2ccc(NS(=O)(=O)c3ccc(Cl)cc3)cc2CC(=O)N([C@@H](C)CO)C[C@@H]1C	x	-0.7	0.9[16.7 µM]	x	x	x
COCC#Cc1ccc2c(c1)O[C@H](CN(C)S(=O)(=O)c1ccc(OC)cc1)[C@@H](C)CN([C@H](C)CO)S2(=O)=O	x	-39.7	48.2[16.7 µM]	x	x	x
c1ccc2cc(C3CCCCC3)ncc2c1	x	-1.2	x	25.2	5.9	99.0*
O=C(CNc1ccc2ccccc2c1)N/N=C/c1ccc(OC(=O)/C=C/c2ccco2)cc1	6.7	-4.4	x	50.6*	-1.4	-6.9
O=C(NC1CC1)C1Nc2ccc(OC(F)(F)F)cc2C2C=CCC12 (stereo not drawn)	x	-9.3	0.8	39.4*	-2.0	-8.2
COc1ccc2nc3ccccc3nc2c1N	41.3	0.7	-3.6	-0.9	14.1	x
SMILES	NSD2 inh	INS-1E GSIS act	miR-122 sensor	Wnt bcat act	DYRK1A inh	MITF act
O=C(NCc1ccccc1)C1Nc2ccc(OC(F)(F)F)cc2C2C=CCC12 (stereo not drawn)	x	-5.4	-0.7	-5.4	11.2	-10.3
N/C(=N\OC(=O)c1ccc(F)cc1)c1ccc(Br)cc1	27.3	-4.1	0.5	44.2*	-7.0	65.6
O=C(Nc1ccc2c(c1)OCCO2)c1cnn(-c2ccccc2)n1	-3.1	10.6	-3.3	24.9	10.2	90.2*
CC(=O)Nc1c(S(=O)(=O)c2ccccc2)c2nc3ccccc3nc2n1Cc1ccccc1	-2.4	x	61.6	x	1.1	-16.0
O=C(/C=C/c1c(F)cccc1Cl)Nc1nc2ccccc2[nH]1	4.2	x	x	37.2*	-2.5	u
COc1ccc(C(=O)/C=C/c2ccccc2F)c(OC(=O)c2ccc([N+](=O)[O-])cc2)c1	5.0	x	1.5	35.2*	-4.5	9.5
CCN(CC)S(=O)(=O)c1ccc(O)c(NC(=O)COc2ccc(S(=O)(=O)N3CCOCC3)cc2)c1	-0.3	9.9	x	43.7*	-5.3	5.0
CCOCC(=O)Nc1c(C(=O)N2CCN(c3ncccn3)CC2)oc2ccccc12	6.8	-2.2	125.3*	4.6	2.2	19.4
CCn1nc(C)c(NC(=O)c2cnn3c(C(F)F)cc(-c4ccccc4)nc23)c1C	0.3	54.9*	x	0.5	-1.6	-1.4
Cc1ccc2nc(SCC(=O)c3ccc4c(c3)OCO4)[nH]c2c1	1.5	6.5	3.6	x	4.3	-1.5
O=C(NCc1cc(Cl)cc(Cl)c1)c1ccc2nc([C@@H]3O[C@H](CO)[C@@H](O)[C@H]3O)[nH]c2c1	-0.1	55.8*	0.0	0.1	x	x
COc1cccc(NC(=O)c2ccc3c(c2)N(C)CCS3)c1	x	-12.8	1.5	50.5*	4.5	58.2
CCN1CCc2nc(NC(=O)c3ccccc3)sc2C1	14.5	x	9.7	x	4.0	1.4
O=c1c2ccccc2sn1-c1ccc(F)cc1	x	144.6*	2.2	15.3	6.7	-8.6
COCCNC(=O)c1ccc(N(C)S(=O)(=O)c2ccc(OC)c(OC)c2)cc1	-1.9	43.8*	-5.2	-1.1	-1.3	-5.0
C/C(=N\Nc1ccc(C(F)(F)F)cn1)c1ccc(S(=O)(=O)NCc2ccco2)cc1	-1.1	-27.3	-11.6	3.5	1.4	1.3
C[C@@H]1CN([C@H](C)CO)C(=O)c2cc(NC(=O)CCCN(C)C)ccc2O[C@@H]1CN(C)C	x	0.5	-3.1[16.7 µM]	x	x	x
O=C(Cc1ccccn1)NCC[C@H]1CC[C@H](NC(=O)Nc2ccccc2)[C@@H](CO)O1	x	18.2	x	x	x	x
C[C@@H]1CN([C@@H](C)CO)C(=O)c2cc(C#C[C@@H](C)O)cnc2O[C@@H]1CN(C)Cc1cccc(F)c1	x	-1.1	-3.7[16.7 µM]	x	x	x
COc1cc(NS(=O)(=O)c2ccc(NC(=S)NC(=O)/C=C/c3ccc(F)cc3)cc2)ncn1	x	17.2	-3.0	41.0*	5.3	-4.2
